Test results: ChEMBL document CHEMBL2218924, “A broad activity screen in support of a chemogenomic map for kinase signalling research and drug discovery” (Biochem J, 2013)

How the values were obtained:
[1] = molecular target: Death-associated protein kinase 1 (Homo sapiens) (UniProt P53355); settings: at 10 µM
[2] = molecular target: Death-associated protein kinase 2 (Homo sapiens) (UniProt Q9UIK4); settings: at 1 µM
[3] = molecular target: Death-associated protein kinase 2 (Homo sapiens) (UniProt Q9UIK4); settings: at 10 µM
[4] = molecular target: T1, Serine/threonine-protein kinase DCLK2 (Homo sapiens) (UniProt Q8N568); settings: at 1 µM
T1 sequence (whole entry): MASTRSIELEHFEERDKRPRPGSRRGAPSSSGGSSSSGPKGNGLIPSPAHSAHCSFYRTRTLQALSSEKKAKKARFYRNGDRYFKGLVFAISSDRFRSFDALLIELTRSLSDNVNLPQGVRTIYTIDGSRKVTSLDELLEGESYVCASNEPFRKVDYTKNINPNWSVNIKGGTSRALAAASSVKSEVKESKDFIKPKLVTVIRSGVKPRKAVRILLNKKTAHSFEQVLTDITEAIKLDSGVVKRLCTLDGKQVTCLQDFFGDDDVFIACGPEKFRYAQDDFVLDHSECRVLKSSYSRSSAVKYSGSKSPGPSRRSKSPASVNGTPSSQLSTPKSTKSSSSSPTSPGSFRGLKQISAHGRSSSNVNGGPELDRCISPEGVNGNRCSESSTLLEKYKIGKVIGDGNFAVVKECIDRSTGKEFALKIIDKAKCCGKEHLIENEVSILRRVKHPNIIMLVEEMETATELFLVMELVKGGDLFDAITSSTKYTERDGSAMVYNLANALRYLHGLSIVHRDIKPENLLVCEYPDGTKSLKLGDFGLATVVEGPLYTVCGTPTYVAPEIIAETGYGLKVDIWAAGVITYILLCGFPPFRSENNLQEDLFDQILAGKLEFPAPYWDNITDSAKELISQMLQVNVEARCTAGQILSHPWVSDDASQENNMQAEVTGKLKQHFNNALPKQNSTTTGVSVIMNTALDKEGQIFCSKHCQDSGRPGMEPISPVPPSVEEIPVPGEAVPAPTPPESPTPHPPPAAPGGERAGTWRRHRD

[5] = molecular target: T1, Serine/threonine-protein kinase DCLK2 (Homo sapiens); settings: at 10 µM
[6] = molecular target: T2, Discoidin domain-containing receptor 2 (Homo sapiens) (UniProt Q16832); settings: at 1 µM
T2 sequence (whole entry): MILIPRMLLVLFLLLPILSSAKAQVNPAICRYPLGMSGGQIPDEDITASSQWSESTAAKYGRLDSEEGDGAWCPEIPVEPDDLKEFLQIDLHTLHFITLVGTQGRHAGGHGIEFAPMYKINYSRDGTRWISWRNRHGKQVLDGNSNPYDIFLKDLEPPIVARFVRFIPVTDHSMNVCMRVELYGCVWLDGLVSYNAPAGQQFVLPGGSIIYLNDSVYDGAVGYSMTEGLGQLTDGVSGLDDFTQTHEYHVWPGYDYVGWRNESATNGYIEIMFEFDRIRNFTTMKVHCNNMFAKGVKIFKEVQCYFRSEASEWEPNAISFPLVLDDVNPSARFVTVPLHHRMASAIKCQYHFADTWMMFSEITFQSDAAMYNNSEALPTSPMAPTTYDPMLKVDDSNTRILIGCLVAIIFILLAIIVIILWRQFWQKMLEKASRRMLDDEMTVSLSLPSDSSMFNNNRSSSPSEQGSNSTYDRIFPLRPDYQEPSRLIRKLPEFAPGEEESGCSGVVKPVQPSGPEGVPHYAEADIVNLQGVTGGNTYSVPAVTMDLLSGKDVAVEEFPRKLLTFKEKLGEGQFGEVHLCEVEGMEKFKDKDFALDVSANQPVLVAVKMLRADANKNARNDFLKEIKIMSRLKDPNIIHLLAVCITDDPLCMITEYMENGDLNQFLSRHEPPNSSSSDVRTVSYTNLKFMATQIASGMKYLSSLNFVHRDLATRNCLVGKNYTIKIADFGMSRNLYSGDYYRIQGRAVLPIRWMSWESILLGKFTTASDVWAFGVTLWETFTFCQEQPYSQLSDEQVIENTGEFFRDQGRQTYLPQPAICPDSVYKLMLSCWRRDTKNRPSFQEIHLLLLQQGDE

[7] = molecular target: T2, Discoidin domain-containing receptor 2 (Homo sapiens); settings: at 10 µM
[8] = molecular target: T3, Myotonin-protein kinase (Homo sapiens) (UniProt Q09013); settings: at 1 µM
T3 sequence (whole entry): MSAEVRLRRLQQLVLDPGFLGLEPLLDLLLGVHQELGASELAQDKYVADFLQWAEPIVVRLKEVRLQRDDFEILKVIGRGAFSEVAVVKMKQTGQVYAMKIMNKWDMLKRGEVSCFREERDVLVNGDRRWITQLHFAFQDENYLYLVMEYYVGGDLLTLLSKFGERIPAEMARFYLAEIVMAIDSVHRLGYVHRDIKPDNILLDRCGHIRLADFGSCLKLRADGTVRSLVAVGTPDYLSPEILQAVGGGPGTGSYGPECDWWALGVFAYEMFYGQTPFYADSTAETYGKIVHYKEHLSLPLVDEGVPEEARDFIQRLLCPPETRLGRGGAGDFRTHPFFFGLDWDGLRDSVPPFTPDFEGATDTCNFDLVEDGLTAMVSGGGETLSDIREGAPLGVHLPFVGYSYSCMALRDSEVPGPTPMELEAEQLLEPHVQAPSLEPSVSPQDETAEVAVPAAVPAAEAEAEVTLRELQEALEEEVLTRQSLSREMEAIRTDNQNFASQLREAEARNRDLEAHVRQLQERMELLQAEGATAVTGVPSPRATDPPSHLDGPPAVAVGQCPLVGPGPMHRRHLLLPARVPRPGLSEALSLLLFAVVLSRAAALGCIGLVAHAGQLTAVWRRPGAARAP

[9] = molecular target: T3, Myotonin-protein kinase (Homo sapiens); settings: at 10 µM
[10] = molecular target: T4, Serine/threonine-protein kinase 17A (Homo sapiens) (UniProt Q9UEE5); settings: at 1 µM
T4 sequence (whole entry): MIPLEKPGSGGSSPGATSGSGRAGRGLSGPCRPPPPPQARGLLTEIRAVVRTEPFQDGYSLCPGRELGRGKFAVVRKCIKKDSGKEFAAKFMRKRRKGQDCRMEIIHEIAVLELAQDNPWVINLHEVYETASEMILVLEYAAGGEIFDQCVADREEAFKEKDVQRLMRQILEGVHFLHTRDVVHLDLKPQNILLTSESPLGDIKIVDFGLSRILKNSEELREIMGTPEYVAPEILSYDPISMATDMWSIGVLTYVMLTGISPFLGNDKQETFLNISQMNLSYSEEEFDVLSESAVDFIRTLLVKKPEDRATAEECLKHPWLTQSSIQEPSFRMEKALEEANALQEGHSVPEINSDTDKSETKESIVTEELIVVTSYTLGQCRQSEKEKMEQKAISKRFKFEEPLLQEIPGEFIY

[11] = molecular target: T4, Serine/threonine-protein kinase 17A (Homo sapiens); settings: at 10 µM
[12] = molecular target: T5, Dual specificity tyrosine-phosphorylation-regulated kinase 2 (Homo sapiens) (UniProt Q92630); settings: at 1 µM
T5 sequence (whole entry): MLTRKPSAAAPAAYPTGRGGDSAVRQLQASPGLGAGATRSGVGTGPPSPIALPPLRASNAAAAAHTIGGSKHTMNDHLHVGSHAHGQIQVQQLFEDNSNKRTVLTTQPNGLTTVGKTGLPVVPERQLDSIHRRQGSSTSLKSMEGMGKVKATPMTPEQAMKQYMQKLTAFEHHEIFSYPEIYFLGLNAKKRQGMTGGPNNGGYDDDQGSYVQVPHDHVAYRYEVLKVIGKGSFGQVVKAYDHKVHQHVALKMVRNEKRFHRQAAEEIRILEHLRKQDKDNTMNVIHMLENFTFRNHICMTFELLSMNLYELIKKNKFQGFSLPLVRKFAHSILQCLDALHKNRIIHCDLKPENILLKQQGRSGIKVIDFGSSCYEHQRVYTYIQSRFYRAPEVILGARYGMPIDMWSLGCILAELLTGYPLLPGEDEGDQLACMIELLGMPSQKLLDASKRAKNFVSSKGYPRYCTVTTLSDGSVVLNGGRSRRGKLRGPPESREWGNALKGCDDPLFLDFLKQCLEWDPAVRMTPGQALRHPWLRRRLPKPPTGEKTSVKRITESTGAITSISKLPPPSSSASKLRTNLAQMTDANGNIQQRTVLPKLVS

[13] = molecular target: T5, Dual specificity tyrosine-phosphorylation-regulated kinase 2 (Homo sapiens); settings: at 10 µM
[14] = molecular target: T6, Ephrin type-A receptor 1 (Homo sapiens) (UniProt P21709); settings: at 1 µM
T6 sequence (whole entry): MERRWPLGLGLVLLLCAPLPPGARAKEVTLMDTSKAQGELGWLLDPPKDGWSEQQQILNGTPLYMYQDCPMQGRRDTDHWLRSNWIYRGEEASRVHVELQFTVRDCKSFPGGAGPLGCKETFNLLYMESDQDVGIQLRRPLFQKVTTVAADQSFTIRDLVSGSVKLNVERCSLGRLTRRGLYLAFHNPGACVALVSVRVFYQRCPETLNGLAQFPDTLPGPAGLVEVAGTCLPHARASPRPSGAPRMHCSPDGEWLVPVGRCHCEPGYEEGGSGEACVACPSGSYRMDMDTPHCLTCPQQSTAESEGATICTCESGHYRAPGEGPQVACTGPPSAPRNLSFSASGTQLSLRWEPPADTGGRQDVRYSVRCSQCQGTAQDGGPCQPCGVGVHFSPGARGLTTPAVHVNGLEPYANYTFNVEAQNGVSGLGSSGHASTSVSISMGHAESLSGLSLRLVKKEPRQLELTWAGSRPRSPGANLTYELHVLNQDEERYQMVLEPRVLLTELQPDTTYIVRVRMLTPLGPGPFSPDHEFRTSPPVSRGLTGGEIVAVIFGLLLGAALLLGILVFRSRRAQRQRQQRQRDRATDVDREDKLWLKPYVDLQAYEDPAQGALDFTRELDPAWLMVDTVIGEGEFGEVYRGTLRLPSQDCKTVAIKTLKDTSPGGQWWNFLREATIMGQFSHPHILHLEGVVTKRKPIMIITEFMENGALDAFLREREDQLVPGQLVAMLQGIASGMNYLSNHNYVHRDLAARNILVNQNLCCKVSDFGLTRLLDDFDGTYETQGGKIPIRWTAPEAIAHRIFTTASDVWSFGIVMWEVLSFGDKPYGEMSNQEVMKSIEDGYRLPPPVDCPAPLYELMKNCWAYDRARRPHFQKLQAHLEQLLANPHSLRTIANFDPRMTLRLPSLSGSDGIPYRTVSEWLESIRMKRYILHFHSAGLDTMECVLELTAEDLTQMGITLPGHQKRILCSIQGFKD

[15] = molecular target: T6, Ephrin type-A receptor 1 (Homo sapiens); settings: at 10 µM
[16] = molecular target: Ephrin type-A receptor 2 (Homo sapiens) (UniProt P29317); settings: at 1 µM
Sequence of Ephrin type-A receptor 2 (Homo sapiens) (P29317 whole entry): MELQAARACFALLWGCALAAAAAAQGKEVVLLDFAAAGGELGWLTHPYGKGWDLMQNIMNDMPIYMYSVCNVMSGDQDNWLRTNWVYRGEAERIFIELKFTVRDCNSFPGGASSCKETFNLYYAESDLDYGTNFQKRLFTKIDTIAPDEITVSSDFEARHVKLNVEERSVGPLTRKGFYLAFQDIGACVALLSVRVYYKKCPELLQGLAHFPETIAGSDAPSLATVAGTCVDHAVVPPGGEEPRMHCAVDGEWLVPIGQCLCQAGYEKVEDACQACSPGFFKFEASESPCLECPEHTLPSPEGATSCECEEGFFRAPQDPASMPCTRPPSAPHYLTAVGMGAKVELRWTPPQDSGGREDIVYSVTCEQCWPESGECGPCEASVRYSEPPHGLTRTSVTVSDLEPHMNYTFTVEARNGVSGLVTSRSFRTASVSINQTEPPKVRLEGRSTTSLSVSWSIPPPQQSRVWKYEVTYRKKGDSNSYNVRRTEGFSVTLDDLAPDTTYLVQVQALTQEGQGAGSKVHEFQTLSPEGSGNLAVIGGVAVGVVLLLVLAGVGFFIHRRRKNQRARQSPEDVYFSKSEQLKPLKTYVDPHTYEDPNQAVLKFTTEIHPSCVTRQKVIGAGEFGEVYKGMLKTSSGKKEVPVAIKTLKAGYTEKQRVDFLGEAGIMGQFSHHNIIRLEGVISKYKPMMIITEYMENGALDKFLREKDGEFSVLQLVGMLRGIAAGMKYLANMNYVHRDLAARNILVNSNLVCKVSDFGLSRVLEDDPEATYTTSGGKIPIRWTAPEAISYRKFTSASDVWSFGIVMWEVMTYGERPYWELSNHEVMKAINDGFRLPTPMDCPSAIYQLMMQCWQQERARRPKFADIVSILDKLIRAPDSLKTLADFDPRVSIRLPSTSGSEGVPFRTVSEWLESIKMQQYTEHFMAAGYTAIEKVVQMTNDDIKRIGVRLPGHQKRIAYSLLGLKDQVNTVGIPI

[17] = molecular target: Ephrin type-A receptor 2 (Homo sapiens) (UniProt P29317); settings: at 10 µM
[18] = molecular target: T7, Ephrin type-A receptor 3 (Homo sapiens) (UniProt P29320); settings: at 1 µM
T7 sequence (whole entry): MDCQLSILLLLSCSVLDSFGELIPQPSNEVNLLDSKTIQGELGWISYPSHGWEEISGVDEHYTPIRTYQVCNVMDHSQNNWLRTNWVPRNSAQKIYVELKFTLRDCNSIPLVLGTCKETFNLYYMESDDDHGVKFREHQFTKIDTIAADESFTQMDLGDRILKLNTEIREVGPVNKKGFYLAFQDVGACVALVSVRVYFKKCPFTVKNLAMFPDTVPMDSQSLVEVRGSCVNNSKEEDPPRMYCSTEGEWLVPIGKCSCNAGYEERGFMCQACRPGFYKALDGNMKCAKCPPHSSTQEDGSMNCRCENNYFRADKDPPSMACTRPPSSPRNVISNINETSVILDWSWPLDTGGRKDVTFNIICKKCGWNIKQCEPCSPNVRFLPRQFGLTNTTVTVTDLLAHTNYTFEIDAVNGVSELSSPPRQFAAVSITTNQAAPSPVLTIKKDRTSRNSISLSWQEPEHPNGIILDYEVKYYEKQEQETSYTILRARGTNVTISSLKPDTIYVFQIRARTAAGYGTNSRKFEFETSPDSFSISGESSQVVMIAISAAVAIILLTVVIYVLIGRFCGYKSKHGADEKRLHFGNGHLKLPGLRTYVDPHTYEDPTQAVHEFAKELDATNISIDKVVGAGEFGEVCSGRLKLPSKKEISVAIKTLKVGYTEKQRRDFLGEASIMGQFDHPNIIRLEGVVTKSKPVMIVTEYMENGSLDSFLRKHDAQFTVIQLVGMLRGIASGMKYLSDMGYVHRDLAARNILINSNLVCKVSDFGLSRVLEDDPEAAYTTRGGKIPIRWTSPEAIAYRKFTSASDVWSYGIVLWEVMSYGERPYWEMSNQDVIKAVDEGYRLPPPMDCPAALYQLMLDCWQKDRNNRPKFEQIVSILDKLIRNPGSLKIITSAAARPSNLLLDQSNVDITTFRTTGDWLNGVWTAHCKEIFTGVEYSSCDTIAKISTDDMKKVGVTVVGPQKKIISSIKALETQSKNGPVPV

Sequence of Death-associated protein kinase 2 (Homo sapiens) (Q9UIK4 whole entry, looked up): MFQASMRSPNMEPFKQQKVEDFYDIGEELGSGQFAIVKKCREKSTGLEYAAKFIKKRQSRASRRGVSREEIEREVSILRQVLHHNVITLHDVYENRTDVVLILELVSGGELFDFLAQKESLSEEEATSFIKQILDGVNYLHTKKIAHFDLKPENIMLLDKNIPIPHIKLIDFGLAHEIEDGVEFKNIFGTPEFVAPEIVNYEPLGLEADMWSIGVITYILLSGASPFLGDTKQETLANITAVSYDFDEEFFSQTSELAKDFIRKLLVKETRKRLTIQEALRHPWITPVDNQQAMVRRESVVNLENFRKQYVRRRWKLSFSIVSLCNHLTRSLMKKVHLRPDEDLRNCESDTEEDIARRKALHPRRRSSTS
Sequence of Death-associated protein kinase 1 (Homo sapiens) (P53355 whole entry, looked up): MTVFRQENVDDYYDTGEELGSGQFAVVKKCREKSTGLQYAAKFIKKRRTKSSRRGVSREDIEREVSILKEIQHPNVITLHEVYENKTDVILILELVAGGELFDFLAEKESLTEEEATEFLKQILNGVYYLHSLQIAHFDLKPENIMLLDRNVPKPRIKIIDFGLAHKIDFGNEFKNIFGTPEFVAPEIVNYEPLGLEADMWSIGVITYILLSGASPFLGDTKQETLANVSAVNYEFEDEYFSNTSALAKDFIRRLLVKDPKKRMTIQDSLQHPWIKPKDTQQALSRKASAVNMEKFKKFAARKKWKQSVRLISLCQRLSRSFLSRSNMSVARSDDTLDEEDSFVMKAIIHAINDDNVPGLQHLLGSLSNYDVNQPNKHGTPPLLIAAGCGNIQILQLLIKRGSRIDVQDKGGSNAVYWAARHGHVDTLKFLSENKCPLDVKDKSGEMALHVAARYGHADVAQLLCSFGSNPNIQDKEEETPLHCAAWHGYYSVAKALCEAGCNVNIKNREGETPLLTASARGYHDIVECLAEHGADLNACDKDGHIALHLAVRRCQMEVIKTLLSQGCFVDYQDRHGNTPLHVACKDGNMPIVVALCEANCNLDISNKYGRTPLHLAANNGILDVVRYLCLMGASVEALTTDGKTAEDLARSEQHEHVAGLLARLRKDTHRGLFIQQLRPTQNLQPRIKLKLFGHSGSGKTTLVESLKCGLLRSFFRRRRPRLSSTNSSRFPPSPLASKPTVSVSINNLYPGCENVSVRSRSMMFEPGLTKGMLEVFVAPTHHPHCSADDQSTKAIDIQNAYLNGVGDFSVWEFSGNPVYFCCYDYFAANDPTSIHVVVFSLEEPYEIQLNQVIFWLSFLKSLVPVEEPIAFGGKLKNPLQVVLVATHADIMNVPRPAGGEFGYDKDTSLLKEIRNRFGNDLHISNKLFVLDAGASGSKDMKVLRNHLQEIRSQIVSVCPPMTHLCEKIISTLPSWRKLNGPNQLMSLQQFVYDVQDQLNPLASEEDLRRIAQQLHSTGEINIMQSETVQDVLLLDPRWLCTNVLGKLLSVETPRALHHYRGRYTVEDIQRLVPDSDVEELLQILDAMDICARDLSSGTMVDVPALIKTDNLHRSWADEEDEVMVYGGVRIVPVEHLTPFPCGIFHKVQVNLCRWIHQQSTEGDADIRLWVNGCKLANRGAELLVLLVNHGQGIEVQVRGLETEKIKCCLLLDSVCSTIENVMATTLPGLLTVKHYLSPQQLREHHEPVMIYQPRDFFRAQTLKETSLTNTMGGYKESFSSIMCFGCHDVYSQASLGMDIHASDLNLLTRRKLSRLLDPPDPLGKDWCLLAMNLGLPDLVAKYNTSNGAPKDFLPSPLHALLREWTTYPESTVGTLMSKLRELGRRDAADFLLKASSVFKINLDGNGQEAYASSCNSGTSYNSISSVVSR

Nc1ccc2ncnc(NCCc3ccc(Oc4ccccc4)cc3)c2c1
residual activity [1]: 75%
residual activity [2]: 105%
residual activity [3]: 100%
residual activity [4]: 110%
residual activity [5]: 87%
residual activity [6]: 91%
residual activity [7]: 90%
residual activity [8]: 98%
residual activity [9]: 86%
residual activity [10]: 62%
residual activity [11]: 48%
residual activity [12]: 103%
residual activity [13]: 92%
residual activity [14]: 107%
residual activity [15]: 87%
residual activity [16]: 98%
residual activity [17]: 91%
residual activity [18]: 95%

CN(C)c1ccc(/C=C2\C(=O)Nc3ccccc32)cc1
residual activity [1]: 80%
residual activity [2]: 102%
residual activity [3]: 88%
residual activity [4]: 88%
residual activity [5]: 101%
residual activity [6]: 104%
residual activity [7]: 99%
residual activity [8]: 111%
residual activity [9]: 130%
residual activity [10]: 25%
residual activity [11]: 6%
residual activity [12]: 98%
residual activity [13]: 98%
residual activity [14]: 100%
residual activity [15]: 102%
residual activity [16]: 123%
residual activity [17]: 107%
residual activity [18]: 99%

Cc1cccc(-c2[nH]c(C(C)(C)C)nc2-c2ccc3c(c2)OCO3)n1
residual activity [1]: 77%
residual activity [4]: 86%
residual activity [5]: 99%
residual activity [7]: 98%
residual activity [8]: 145%
residual activity [9]: 143%
residual activity [12]: 94%
residual activity [13]: 104%
residual activity [14]: 90%
residual activity [15]: 106%

CCC(=O)Nc1ccc2ncnc(Nc3cccc(Br)c3)c2c1
residual activity [1]: 93%
residual activity [2]: 98%
residual activity [3]: 107%
residual activity [4]: 79%
residual activity [5]: 100%
residual activity [6]: 92%
residual activity [7]: 82%
residual activity [8]: 112%
residual activity [9]: 118%
residual activity [10]: 95%
residual activity [11]: 77%
residual activity [12]: 99%
residual activity [13]: 82%
residual activity [14]: 71%
residual activity [15]: 89%
residual activity [16]: 105%
residual activity [17]: 90%
residual activity [18]: 105%
